Holding throughout (experiment): DAPPL (digital affinity profiling via proximity ligation, sequencing); 10 mM Tris-HCl pH 7.5, 50 mM NaCl, 1 mM DTT, 4% glycerol, room temperature, 30 min; GST-TFs on glutathione beads, 16-mer random dsDNA library, 0.1% formaldehyde crosslink after washing; high values mean tight binding
Settings in all cases: protein: recombinant; tags: N-terminal GST; dsDNA, one strand shown

In one assay the target is SPI1 (Homo sapiens, UniProt P17947 1-270). In short, it runs like this: (§1)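 Binding signal is defined as a hexamer's read frequency for one factor over its frequency for the tag-only sample. To obtain reads, GST-fused human transcription factors were expressed in yeast, captured on glutathione beads, barcoded with DNA and pooled with that sample. Pools met 200 nmole of a 16-mer random double-stranded DNA library in Tris/NaCl/DTT/glycerol buffer for 30 min at room temperature before washing, 0.1% formaldehyde crosslinking, proximity ligation (BsaI/T4 ligase, 1 h, 37 °C), PCR and Illumina NextSeq500 sequencing.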

A further assay has as its target SPIB (Homo sapiens, UniProt Q01892 1-262). An outline of the steps:
as §1

Another assay deals with T1, FEV (Homo sapiens, UniProt Q99581 1-238).
T1 sequence: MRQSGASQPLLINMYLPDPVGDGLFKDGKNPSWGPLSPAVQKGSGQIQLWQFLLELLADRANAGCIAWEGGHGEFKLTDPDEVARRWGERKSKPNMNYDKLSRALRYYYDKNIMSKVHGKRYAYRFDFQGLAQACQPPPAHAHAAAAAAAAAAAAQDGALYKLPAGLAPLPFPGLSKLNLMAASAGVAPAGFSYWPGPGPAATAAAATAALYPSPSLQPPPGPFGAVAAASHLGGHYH
In short, it runs like this:
as §1

A further assay deals with ELF4 (Homo sapiens, UniProt Q99607 1-663). An outline of the steps:
as §1

A further assay has as its target T2, ETV2 (Homo sapiens, UniProt O00321 1-342).
T2 sequence: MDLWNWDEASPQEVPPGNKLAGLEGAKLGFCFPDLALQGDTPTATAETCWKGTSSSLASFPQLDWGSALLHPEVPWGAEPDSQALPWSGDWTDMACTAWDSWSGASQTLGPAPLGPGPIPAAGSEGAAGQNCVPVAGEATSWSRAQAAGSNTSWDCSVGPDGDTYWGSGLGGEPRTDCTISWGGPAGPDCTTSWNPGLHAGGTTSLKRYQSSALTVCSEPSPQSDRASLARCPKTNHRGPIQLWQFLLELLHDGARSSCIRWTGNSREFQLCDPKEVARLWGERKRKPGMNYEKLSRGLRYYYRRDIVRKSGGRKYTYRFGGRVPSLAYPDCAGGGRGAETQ
In short, it runs like this: as §1

In another assay the target is T3, ERF (Homo sapiens, UniProt P50548 1-548).
T3 sequence: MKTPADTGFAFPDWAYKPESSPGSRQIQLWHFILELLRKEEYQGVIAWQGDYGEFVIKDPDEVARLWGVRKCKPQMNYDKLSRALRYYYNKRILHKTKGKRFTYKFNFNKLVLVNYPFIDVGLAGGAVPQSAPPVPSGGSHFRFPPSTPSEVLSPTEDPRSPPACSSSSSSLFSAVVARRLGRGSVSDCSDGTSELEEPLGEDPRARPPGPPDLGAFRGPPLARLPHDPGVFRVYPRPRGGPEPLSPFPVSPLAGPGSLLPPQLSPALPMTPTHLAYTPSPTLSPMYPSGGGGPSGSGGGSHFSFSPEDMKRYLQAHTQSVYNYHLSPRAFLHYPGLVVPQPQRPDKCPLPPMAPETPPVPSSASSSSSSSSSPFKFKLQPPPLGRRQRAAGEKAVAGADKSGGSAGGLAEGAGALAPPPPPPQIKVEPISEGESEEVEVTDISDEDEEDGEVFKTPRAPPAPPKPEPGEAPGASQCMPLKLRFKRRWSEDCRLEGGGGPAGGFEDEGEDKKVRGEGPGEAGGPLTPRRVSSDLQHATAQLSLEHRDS
An outline of the steps: as §1

The next assay has as its target T4, ETS2 (Homo sapiens, UniProt P15036 1-469).
T4 sequence: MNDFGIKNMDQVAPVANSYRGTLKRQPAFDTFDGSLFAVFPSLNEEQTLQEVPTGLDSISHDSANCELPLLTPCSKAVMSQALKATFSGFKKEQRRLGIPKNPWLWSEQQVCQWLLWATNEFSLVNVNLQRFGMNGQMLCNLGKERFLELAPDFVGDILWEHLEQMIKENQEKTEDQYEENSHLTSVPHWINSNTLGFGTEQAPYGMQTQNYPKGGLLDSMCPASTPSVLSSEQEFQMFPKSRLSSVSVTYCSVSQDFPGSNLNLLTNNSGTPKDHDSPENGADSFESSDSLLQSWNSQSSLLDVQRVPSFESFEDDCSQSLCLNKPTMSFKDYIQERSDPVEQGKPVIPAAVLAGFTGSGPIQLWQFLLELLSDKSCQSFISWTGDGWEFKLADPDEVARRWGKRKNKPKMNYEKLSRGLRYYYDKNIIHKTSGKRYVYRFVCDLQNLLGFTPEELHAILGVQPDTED
In short, it runs like this:
as §1

The next assay addresses T5, ELK1 (Homo sapiens, UniProt P19419 1-428).
T5 sequence: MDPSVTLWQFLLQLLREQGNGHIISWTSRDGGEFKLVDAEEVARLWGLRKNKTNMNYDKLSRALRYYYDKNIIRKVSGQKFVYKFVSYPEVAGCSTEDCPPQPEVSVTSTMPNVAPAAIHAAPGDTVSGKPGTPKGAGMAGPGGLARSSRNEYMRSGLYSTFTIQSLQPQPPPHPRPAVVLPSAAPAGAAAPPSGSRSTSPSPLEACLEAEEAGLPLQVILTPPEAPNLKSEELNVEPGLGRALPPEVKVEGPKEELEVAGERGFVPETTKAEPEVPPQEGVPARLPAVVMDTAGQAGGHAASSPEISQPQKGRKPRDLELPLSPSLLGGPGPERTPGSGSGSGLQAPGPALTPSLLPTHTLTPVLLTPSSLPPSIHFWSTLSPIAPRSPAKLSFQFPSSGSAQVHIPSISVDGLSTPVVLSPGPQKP
An outline of the steps: as §1

In the next assay the target is T6, ERG (Homo sapiens, UniProt P11308 1-479).
T6 sequence: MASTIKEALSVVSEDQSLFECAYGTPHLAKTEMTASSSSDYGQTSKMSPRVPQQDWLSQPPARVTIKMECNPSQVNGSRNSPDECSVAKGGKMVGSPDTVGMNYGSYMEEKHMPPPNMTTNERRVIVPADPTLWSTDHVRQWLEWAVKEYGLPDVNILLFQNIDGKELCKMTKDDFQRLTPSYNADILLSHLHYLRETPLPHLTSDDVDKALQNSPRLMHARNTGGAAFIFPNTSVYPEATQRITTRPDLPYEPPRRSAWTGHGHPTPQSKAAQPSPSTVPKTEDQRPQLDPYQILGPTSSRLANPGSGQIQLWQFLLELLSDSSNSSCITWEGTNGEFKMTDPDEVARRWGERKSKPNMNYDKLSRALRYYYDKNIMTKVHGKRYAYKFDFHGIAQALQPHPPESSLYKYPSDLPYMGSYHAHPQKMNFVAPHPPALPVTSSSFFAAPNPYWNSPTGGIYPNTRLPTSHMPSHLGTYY
In short, it runs like this:
as §1

The target in a further assay is T7, ELK4 (Homo sapiens, UniProt P28324-2 1-405).
T7 sequence: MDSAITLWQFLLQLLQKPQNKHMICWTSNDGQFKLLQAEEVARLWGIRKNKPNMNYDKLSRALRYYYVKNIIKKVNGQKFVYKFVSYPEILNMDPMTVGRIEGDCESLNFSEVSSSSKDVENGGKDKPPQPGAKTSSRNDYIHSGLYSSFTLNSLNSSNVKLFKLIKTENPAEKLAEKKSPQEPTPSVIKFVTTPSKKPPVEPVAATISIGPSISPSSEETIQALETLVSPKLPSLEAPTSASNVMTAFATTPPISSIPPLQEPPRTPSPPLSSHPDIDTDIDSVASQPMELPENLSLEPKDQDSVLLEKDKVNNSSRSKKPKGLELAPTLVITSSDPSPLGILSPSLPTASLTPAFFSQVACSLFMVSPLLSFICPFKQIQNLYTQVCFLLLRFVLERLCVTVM
In short, it runs like this:
as §1

The target of the next assay is T8, ELF3 (Homo sapiens, UniProt P78545 1-371).
T8 sequence: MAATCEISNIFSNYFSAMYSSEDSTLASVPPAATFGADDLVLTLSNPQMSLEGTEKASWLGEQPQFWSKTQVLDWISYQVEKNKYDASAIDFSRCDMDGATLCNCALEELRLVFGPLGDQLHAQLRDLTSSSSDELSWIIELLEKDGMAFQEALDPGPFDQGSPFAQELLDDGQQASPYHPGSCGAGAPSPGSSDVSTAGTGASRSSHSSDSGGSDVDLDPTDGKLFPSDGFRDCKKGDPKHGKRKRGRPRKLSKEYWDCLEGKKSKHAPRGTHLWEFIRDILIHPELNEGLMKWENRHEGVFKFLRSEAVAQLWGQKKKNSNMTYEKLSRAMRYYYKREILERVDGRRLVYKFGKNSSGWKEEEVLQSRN
In short, it runs like this:
as §1

Another assay has as its target CRX (Homo sapiens, UniProt O43186 1-299). In short, it runs like this: as §1
The target in the next assay is ETV1 (Homo sapiens, UniProt P50549 1-477). An outline of the steps:
as §1

A further assay has as its target T9, SPDEF (Homo sapiens, UniProt O95238 1-335).
T9 sequence: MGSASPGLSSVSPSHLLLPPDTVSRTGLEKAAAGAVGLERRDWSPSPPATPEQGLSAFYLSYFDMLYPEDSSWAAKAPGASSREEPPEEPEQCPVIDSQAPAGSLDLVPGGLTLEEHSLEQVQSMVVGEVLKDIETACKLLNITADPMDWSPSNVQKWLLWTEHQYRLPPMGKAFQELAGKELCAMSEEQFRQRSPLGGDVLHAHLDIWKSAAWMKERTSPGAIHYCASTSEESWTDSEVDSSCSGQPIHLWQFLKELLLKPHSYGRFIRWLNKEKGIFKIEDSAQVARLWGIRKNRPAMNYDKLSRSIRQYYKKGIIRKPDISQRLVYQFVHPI
An outline of the steps:
as §1

The target of a further assay is T10, ETV3 (Homo sapiens, UniProt P41162-2 1-143).
T10 sequence: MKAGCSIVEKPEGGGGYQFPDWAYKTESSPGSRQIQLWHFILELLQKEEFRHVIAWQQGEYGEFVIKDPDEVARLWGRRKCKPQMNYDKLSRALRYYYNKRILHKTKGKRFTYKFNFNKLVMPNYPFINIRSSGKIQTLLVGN
An outline of the steps:
as §1

The values that follow come from paper PMC7862700, “An all-to-all approach to the identification of sequence-specific readers for epigenetic DNA modifications on cytosine”.

Chain of ELF4 (Q99607 whole entry): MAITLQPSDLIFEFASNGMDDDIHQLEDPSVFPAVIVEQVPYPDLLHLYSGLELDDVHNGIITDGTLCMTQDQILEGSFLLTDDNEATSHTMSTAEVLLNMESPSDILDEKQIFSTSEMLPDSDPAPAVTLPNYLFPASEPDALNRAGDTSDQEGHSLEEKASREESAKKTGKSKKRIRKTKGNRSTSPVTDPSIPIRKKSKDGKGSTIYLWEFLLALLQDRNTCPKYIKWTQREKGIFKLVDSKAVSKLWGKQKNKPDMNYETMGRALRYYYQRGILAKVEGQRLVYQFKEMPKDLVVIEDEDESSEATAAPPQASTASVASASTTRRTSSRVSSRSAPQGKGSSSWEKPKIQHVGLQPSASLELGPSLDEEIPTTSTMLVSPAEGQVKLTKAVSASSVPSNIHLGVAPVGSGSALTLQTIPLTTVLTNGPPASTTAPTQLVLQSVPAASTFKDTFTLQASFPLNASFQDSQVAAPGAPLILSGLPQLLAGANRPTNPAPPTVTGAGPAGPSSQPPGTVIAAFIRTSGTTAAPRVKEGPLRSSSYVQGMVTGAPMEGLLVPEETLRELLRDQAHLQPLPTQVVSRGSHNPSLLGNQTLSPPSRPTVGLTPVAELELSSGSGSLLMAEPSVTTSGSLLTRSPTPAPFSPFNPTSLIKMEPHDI
Chain of SPIB (Q01892 whole entry): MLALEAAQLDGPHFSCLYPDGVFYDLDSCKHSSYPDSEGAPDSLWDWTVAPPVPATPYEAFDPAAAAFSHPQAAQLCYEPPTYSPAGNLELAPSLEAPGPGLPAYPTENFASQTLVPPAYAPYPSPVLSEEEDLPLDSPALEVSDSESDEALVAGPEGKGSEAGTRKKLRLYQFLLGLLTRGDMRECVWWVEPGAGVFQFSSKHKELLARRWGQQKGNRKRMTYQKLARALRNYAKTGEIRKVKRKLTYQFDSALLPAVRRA
Chain of CRX (O43186 whole entry): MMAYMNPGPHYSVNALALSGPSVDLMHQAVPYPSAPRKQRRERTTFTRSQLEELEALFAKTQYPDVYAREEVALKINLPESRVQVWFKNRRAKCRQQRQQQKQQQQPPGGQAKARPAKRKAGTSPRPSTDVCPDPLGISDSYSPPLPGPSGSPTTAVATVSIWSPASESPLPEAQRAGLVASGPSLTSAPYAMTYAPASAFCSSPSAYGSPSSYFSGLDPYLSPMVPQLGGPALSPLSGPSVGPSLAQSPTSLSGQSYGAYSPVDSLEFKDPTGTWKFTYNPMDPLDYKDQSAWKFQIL
Chain of ETV1 (P50549 whole entry): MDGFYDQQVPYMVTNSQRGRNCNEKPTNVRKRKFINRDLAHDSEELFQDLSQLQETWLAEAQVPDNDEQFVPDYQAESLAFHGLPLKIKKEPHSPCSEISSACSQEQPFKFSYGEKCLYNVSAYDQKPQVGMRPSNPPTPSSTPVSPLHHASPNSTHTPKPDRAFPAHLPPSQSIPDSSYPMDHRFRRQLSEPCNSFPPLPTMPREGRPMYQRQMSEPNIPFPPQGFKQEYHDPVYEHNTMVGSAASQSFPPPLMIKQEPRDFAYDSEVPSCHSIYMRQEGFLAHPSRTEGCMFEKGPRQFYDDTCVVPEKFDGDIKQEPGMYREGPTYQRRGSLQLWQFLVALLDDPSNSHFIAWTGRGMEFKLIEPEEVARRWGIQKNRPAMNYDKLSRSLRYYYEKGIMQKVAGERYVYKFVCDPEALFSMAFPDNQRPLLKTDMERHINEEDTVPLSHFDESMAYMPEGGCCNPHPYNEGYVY

Take GTTAGC: the binding signal in the assay with SPI1 is 1.01 fold enrichment (6-mer frequency, TF over GST control); in the assay with SPIB it was 1 fold enrichment (6-mer frequency, TF over GST control); with FEV it was 1 fold enrichment (6-mer frequency, TF over GST control); with ELF4, 1.06 fold enrichment (6-mer frequency, TF over GST control); with ETV2 it was 1.17 fold enrichment (6-mer frequency, TF over GST control); in the assay with ERF, 1.02 fold enrichment (6-mer frequency, TF over GST control). Moreover, the binding signal with ETS2 is 1.01 fold enrichment (6-mer frequency, TF over GST control).
Consider AGGTAC, for which the binding signal in the assay with ELF4 is 1.01 fold enrichment (6-mer frequency, TF over GST control).
On to TTGAAG, for which the binding signal with ELK1 is 1.06 fold enrichment (6-mer frequency, TF over GST control); with ERG, 1.02 fold enrichment (6-mer frequency, TF over GST control); with ELK4, 1.09 fold enrichment (6-mer frequency, TF over GST control); with ELF3, 1.07 fold enrichment (6-mer frequency, TF over GST control); in the assay with CRX, 1.03 fold enrichment (6-mer frequency, TF over GST control); with ETV1 it was 1.01 fold enrichment (6-mer frequency, TF over GST control). In addition, the binding signal with ERF was 1.01 fold enrichment (6-mer frequency, TF over GST control); with SPDEF, 1.03 fold enrichment (6-mer frequency, TF over GST control); with ETV3 it was 1.02 fold enrichment (6-mer frequency, TF over GST control).
